The record followed here is the supplement of paper PMC11172423.

Test [1] deals with Falciformispora senegalensis CBS197.79. As to the kind of experiment: growth relative to untreated control; higher = less inhibition, active = 20 or less. Summed up: (§1)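 In 96-well plates, suspended hyphal fragments of M. mycetomatis MM55 or F. senegalensis CBS197.79 were exposed to compound at 100 or 25 µM for 7 days at 37 °C. The suspension medium was colourless RPMI 1640 with L-glutamine and MOPS, adjusted to 68–72% transmission at 660 nm. Viability was measured with MTS (2 h, 490 nm) or resazurin (600 nm). Growth means metabolic activity compared with the untreated growth control after blank correction of both with medium plus dye.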

In test [2] the test system is Madurella mycetomatis MM55. The test is described as above. In short, it runs like this: as §1

Molecules are shown by their SMILES. Values without a mark were called inactive.

In the case of `O=C1CN(C(=O)CCC2CCCC2)C(c2ccc(F)cc2)c2cc(Cl)ccc2N1` (centres undefined), the growth in test [1] (25 µM) was 71.2%; in test [1] (100 µM) it was 74.3%; in test [2] (25 µM), 69.6%; in test [2] (100 µM) it was 94.9%.
On the same counts, the results for `Cc1ccc(NC(=O)c2ccc(CN3CCN(C)CC3)cc2)cc1Nc1nccc(-c2cccnc2)n1` are 95.1%, 103%, 86% and 70.7%.
For `OB(O)O`, in that order: 90.6%, 104%, 98.7% and 163%.
For `CC(Nc1ccc2c(c1)OCCCO2)C(=O)Nc1cc(C(F)(F)F)ccc1N1CCOCC1` (centres undefined), in that order: 87.5%, 86.1%, 97.8% and 125%.
With `Nc1nc2ccccc2n1CC(O)c1ccc(Cl)cc1Cl` (centres undefined), the growth was 82.1% in test [1] (25 µM), 30.8% in test [1] (100 µM), 95.4% in test [2] (25 µM) and 6.46% (active) in test [2] (100 µM).
For `CC1(C)CCC(CO)(NC(=O)c2cc3c(F)cc(F)cc3[nH]2)CC1`, in that order: 93.1%, 93.5%, 28.6% and 6.07% (active).
As for `CS(=O)(=O)NC1CCN(C(=O)c2ccc(Nc3nccc(-c4cc(Cl)cc(C(F)(F)F)c4)n3)cc2)C1` (centres undefined), the growth in test [1] (25 µM) was 93.2%; in test [1] (100 µM), 82.5%; in test [2] (25 µM), 122%; in test [2] (100 µM) it was 95.4%.
On the same counts, the results for `Cc1ccc(C(=O)Nc2ccc(CN3CCN(C)CC3)c(C(F)(F)F)c2)cc1C#Cc1cnc2cccnn12` are 20.7%, -2.57% (active), 16.4% (active) and 10.5% (active).
Consider `Cc1cc(OCCN2CCOCC2)nn1-c1ccc2ccccc2c1`, for which the growth is 105% in test [1] (25 µM), 103% in test [1] (100 µM), 85.8% in test [2] (25 µM) and 65% in test [2] (100 µM).
`CN1CCC[C@@H]1CCO[C@](C)(c1ccccc1)c1ccc(Cl)cc1`: the growth in test [1] (25 µM) is 17.9% (active); in test [1] (100 µM), 13.7% (active); in test [2] (25 µM) it was 11.1% (active); in test [2] (100 µM), 4.37% (active).
As for `CC(C)CN(C[C@@H](O)[C@H](Cc1ccccc1)NC(=O)O[C@H]1CO[C@H]2OCC[C@H]21)S(=O)(=O)c1ccc(N)cc1`, the growth in test [1] (25 µM) was 97.7%; in test [1] (100 µM), 101%; in test [2] (25 µM) it was 130%; in test [2] (100 µM), 90.5%.
